Screening results deposited in PubChem BioAssay by National Center for Advancing Translational Sciences (NCATS).
The list is not random: actives were taken first. Their share in the collection is about 19%.
SARS PLP yeast: inhibitors of SARS-CoV papain-like protease in yeast; AID 485353; Potency, µM (top dose mostly 32.9 µM), for inactives: top-dose activity, positive = growth rescue, most hits filed as activators; 330,000 tested, 0.19% active; S. cerevisiae expressing SARS-CoV PLpro, growth rescue; calls by dose curve; note: potency is the fitted concentration of half-maximal effect; 0% is about no effect; nearly all actives have a fitted effect of over 55% in size
Pf growth 48h: P. falciparum growth inhibition at 48 hours (one generation); P. falciparum luciferase growth in erythrocytes, 48 h; Potency, µM (highest dose often 28.7 µM), inactives show at the top dose activity change, negative = inhibition, hits mostly inhibitors; 310,000 tested, 5.9% active; AID 504832; note: potency is the fitted concentration of half-maximal effect; % is set by controls: 0 for no effect and ±100 for the full control effect
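Read-out is firefly luciferase luminescence from an integrated reporter in P. falciparum, so falling signal marks reduced parasite growth. Infected erythrocytes were at 2% hematocrit and 0.1% parasitemia (final) in Albumax-supplemented RPMI 1640.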
CHX counter: counter-screen for Shiga toxin inhibitors: cycloheximide protein synthesis inhibition. 300,000 tested, 12% active. cell reporter, cycloheximide protein synthesis inhibition counterscreen. max response, %; in the data active = max response mostly above about 13%, no sharp cut-off; inactive = mostly below about 14%; note: read at 38.3 µM for the half of the compounds with a filed dose; 0% is about no effect
AMA1 RON2 block: AMA1-RON2 (P. falciparum) interaction inhibition. Potency, µM (top dose mostly 58.2 µM), for inactives: top-dose activity change, negative = inhibition, most hits filed as inhibitors. AlphaScreen AMA1-biotinylated RON2 peptide binding. AID 720542. 360,000 tested, 0.2% active;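 note: potency is the fitted concentration of half-maximal effect; 0% = vehicle wells and -100% = peptide control; nearly all actives have a fitted effect of over 45% in size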
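AMA1 (3D7) with his tag at 25 nM final met compounds first, then biotinylated RON2 peptide at 25 nM; detection used donor plus acceptor beads, 10 µg/mL apiece, read by AlphaScreen after 30 min at room temperature.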
Shiga toxin inh: inhibitors of Shiga toxin in Vero cells; inhibition, % at 38.7 µM; Vero cells, Shiga toxin protein synthesis inhibition reporter; 290,000 tested, 9.2% active; in the data active = inhibition mostly above about 28%, no sharp cut-off; inactive = mostly below about 43%; note: 0% is about no effect
Pf growth 96h: P. falciparum growth inhibition at 96 hours; 320,000 tested, 6.9% active; AID 504834; Potency, µM (titrated, usually from 28.7 µM), for inactives: at the highest dose activity change, negative = inhibition, most hits filed as inhibitors; P. falciparum luciferase reporter growth, 96 h; note: potency is the fitted concentration of half-maximal effect; % is set by controls: 0 for no effect and ±100 for the full control effect
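Two parasite generations (96 h, 37 C, 5% CO2) of compound exposure in infected erythrocytes (0.05% parasitemia, 2% hematocrit). Luciferase-reporter P. falciparum; decreased luminescence indicates inhibited growth, aimed at apicoplast-acting delayed death.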
* marks the source's active call; other numbers are inactive results; ? = inconclusive; · = no result shown; [ ] = another dose, or the depositor's remark. Unless noted, calls come from the whole dose curve; as a rule, active = well fitted curve in the direction sought with a large enough effect; inconclusive = small, poorly fitted or top-dose-only effect, or another doubt; inactive = no such curve, though single readings can be large; an effect the other way counts as inactive or inconclusive.

SMILES | SARS PLP yeast | Pf growth 48h | CHX counter | AMA1 RON2 block | Shiga toxin inh | Pf growth 96h
CCOC(=O)c1c(C)[nH]c(C(=O)N/N=C\c2ccccc2O)c1C | ? | ? | 29.4* | 77.9% | 35.1* | ?
NS(=O)(=O)c1ccc(CCNC(=O)C(=O)c2c[nH]c3ccccc23)cc1 | 2.1% | ? | -3.2 | -10.0% | 2.6 | -25.7%
O=C(NCc1cccs1)c1ccc([N+](=O)[O-])cc1Cl | -3.0% | 30.1% | 11.0* | -6.0% | 23.8 | 45.1%
CN(C)CCCNS(=O)(=O)c1ccc(N2CCC(c3ccc(Cl)cc3)=N2)cc1 | -21.2% | 9.28µM* | 2.3 | · | 14.5 | ·
O=c1cc(-c2cccs2)oc2ccc(Cl)cc12 | -13.0% | 148.7% | 37.4* | -2.9% | 58.5* | 0.0%
O=C(O)C1C2CCC(O2)C1C(=O)Nc1ccc(F)c(Cl)c1 (stereo unspecified) | 2.1% | 8.8% | -3.0 | -13.4% | -4.9 | 11.7µM*
O=C(CNC(=O)c1ccccc1F)N/N=C/c1ccc2c(c1)OCO2 | -1.2% | 106.5% | 44.8* | 12.8% | 54.6* | -17.9%
O=C(c1ccc(Cl)cc1)N1CCc2ccccc21 | 1.4% | 6.1% | 32.8* | 4.4% | 46.0 | ?
CCN(C(=O)Cc1ccccc1OC)c1nnc(-c2ccncc2)s1 | -3.4% | ? | -1.5 | -4.2% | -18.2 | ?
COc1ccc(-c2csc3ncnc(Cl)c23)cc1 | 0.7% | 1.31µM* | -3.5 | 17.4% | -25.8 | 19.0%
Cc1cc(C)n(Cc2cc(C(=O)O)c3ccccc3n2)n1 | 0.9% | 25.3% | -3.5 | -0.6% | -12.2 | 2.4%
O=C1c2ccccc2C(=O)N1CC(O)COc1ccc(Cl)cc1 (stereo unspecified) | -0.4% | 2.5% | 18.5* | -3.2% | 30.6 | 40.7%
Cn1c(CNc2nc3ccccc3n2C)nc2ccccc21 | -0.6% | 282.0% | 67.7* | 25.2% | 76.8* | 137.9%
COc1ccc(NC(=O)CSc2nnnn2-c2ccc(OC)cc2)cc1 | 1.1% | 46.4% | -1.2 | -6.3% | -40.4 | ·
NC(=O)[C@@H]1CC2(CC(c3cccc(NC(=O)[C@H]4CCC(=O)N4)c3)=NO2)CN1C(=O)COc1ccc(Cl)cc1 (stereo partly specified) | -0.9% | 49.8% | -4.7 | 19.9% | -5.3 | 39.3%
COCCCNc1oc(-c2ccccc2F)nc1C#N | -7.3% | · | 24.0* | 2.0% | 34.5 | 20.7%
Cc1ccc(C)c(C(=O)CSc2n[nH]c(C)n2)c1 | -10.4% | -38.5% | 6.2 | 9.3% | -26.6 | ?
CCOc1ccccc1N1CCN(C(=O)CC(C)C)CC1 | -25.9% | 3.0% | -1.6 | -9.2% | -16.9 | 18.2%
CCCn1nnc(NC(=O)Cc2ccccc2)n1 | 1.1% | 9.1% | -3.3 | 0.0% | -26.2 | 37.9%
COc1ccc(-c2nc(CS(=O)(=O)CC(=O)Nc3ccc(Cl)cc3)c(C)o2)cc1 | -5.3% | 32.0% | 19.4* | -2.1% | 40.3* | -28.9%
COc1ccc(C(=O)OCCN2CCN(C3=NS(=O)(=O)c4ccccc43)CC2)cc1OC | -1.8% | -17.0% | 4.5 | 11.6% | -2.7 | 8.28µM*
COc1ccc(N(CC(O)CN2CCOCC2)S(=O)(=O)c2ccc(C)cc2)cc1 (stereo unspecified) | -0.5% | 27.5% | -5.0 | 5.5% | -7.5 | 2.9%
COc1cc(NC(=O)CN2C(=O)c3ccccc3S2(=O)=O)cc(OC)c1 | -4.4% | 8.9% | · | -1.2% | · | 3.5%
COc1cc(CN2CCC(C(=O)NCC(C)(C)CN(C)C)CC2)ccc1OCc1ccccc1 | -0.6% | 9.28µM* | 12.9 | -21.0% | · | ?
Cc1ccc(NC(=O)NNC(=O)c2cccs2)cc1 | 4.6% | 47.8% | 16.7* | 31.4% | 37.9* | 23.9%
SMILES | SARS PLP yeast | Pf growth 48h | CHX counter | AMA1 RON2 block | Shiga toxin inh | Pf growth 96h
CCc1ccccc1NC(=S)N1CCCCCC1 | -0.9% | 0.7% | 1.3 | -0.4% | -10.6 | -9.5%
CC(C)CCn1c(SC(C)C(=O)NC2CC2)nc2ccccc2c1=O (stereo unspecified) | -4.7% | ? | · | 24.6% | · | ?
CC1CN(S(=O)(=O)c2cccc(C(=O)N(Cc3nnc(-c4ccccc4Cl)o3)C3CC3)c2)CC(C)O1 (stereo unspecified) | -1.8% | ? | · | 83.7% | · | 11.7µM*
CC(C)(C)Nc1nc(NCc2cccnc2)nc(N2CCOCC2)n1 | 10.0% | 5.22µM* | -3.4 | 35.0% | -5.6 | ?
CC(C)[C@H](NC(=O)NCCc1ccc(F)cc1)C(=O)O | -1.8% | · | -2.9 | 3.5% | 11.1 | 7.0%
COc1ccc(C(=O)CCC(=O)Nc2cccnc2)cc1OC | 0.3% | 6.2% | -1.9 | 2.6% | 11.4 | 4.3%
CC(Sc1nc2ccccc2c(=O)n1C)C(=O)N(C)C1CCCCC1 (stereo unspecified) | -2.4% | 1.85µM* | · | 1.5% | · | ?
CC(CC12CC3CC(CC(C3)C1)C2)NCc1ccccc1O (stereo unspecified) | 1.0% | ? | -6.3 | -10.8% | · | 9.28µM*
CN1CCN(C(=O)c2ccc3nc(-c4ccccc4)c(-c4ccccc4)nc3c2)CC1 | 0.4% | 37.6%[5.75 µM] | -0.8 | -13.6% | -16.0 | 4.7%
COCCNC(=O)c1nn2c(C(F)(F)F)cc(-c3ccccc3)nc2c1Cl | 0.9% | 81.4% | -3.7 | 12.4% | 23.2 | 5.4%
Nn1c(SCC(=O)Nc2ccc3c(c2)OCCO3)nnc1-c1ccncc1 | 0.5% | 22.9% | -2.1 | -2.7% | -1.3 | 26.9%
NC(=O)C1CCN(C(=O)C2CCN(S(=O)(=O)c3ccccc3)CC2)CC1 | -7.5% | · | -0.7 | 20.6% | -12.6 | ?
CCOC(=O)Cc1csc(SCn2nnc3ccccc3c2=O)n1 | -7.2% | -8.8% | 8.7 | -5.4% | 5.9 | 5.8%
O=[N+]([O-])c1cc(CN2CCCC2)c2cccnc2c1O | ? | 9.28µM* | -4.0 | -16.2% | -3.8 | ?
Nc1c(/C=C2/C=CC(=O)C(O)=C2)c(=O)nc2sc(CC(=O)N3CCCC3)nn12 | 1.3% | -1.6% | 6.4 | 4.6% | -8.9 | 1.3%
CCOC(=O)C1=C(C)NC2=C(C(=O)CC(c3cccs3)C2)C1c1cccs1 (stereo unspecified) | 3.4% | 4.15µM* | -3.0 | 25.2% | 1.9 | ?
O=C(C1=COCCO1)N1CCN(c2nc3ccc([N+](=O)[O-])cc3s2)CC1 | 2.4% | ? | · | 5.3% | · | -2.0%
Cc1ccc(C)c(N(CC(N)=O)S(C)(=O)=O)c1 | 1.2% | 2.2% | -1.9 | -10.9% | -10.3 | ·
O=[N+]([O-])c1ccc(N/N=C\c2cccn2-c2ccccc2)nc1 | -15.5% | ? | 16.8* | ? | 13.0 | ?
